Results on 7 molecules are retold here after PubChem BioAssay (NCI).

About 83,000 compounds went through this panel and 20% of them were active in at least one assay; those are over-represented in the sample as a whole.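 Cells were grown in 96-well plates and exposed to the test compound at a single concentration for 48 hours; results are reported as percent growth, with values below 10 considered active.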 Values without a mark were called inactive. The source made the active and inactive calls.

Common to all, as to assay: NCI-60 one-dose screen, 48 h (100 = growth as untreated, 0 = no growth, -100 = all killed)
Common to all, as to details: 10 µM unless noted

The subject of test [1] is HCT-15 colon.
Test [2] has as its system HT29 colon.
Test [3] concerns SNB-75 CNS.
Test [4] deals with SNB-19 CNS.
In test [5] the test system is U251 CNS.
Test [6] concerns PC-3 prostate.
Test [7] deals with SK-MEL-5 melanoma.
Test [8] relates to UACC-62 melanoma.
Test [9] deals with LOX IMVI melanoma.
In test [10] the test system is SK-MEL-28 melanoma.
In test [11] the test system is SK-MEL-2 melanoma.
Test [12] has as its system EKVX NSCLC.
Test [13] relates to SN12C renal.
In test [14] the test system is UO-31 renal.
Test [15] deals with TK-10 renal.
Test [16] has as its system ACHN renal.
Test [17] has as its system CAKI-1 renal.
Test [18] concerns CCRF-CEM leukemia.
Test [19] relates to MOLT-4 leukemia.
Test [20] deals with A498 renal.

Turning to `C=CCn1c(SCC(=O)Nc2ccc(C(=O)/C=C/c3cc(OC)c(OC)c(OC)c3)cc2)nnc1-c1cc(-c2ccc(S(C)(=O)=O)cc2)nc2ccccc12`, the growth was 69.7% in test [1]; 81.3% in test [2]; 55.7% in test [3]; 74.1% in test [4]; 88.3% in [5]; 88.8% in test [6]. In addition, the growth is 82.7% in test [7]; 75.5% in test [8]; 67% in test [9]; 108% in test [10]; 103% in test [11]; 90.9% in test [12]. For the same molecule, the growth is 88.5% in [13]; 78.4% in [14]; 159% in test [15]; 91.9% in test [16]; 77.3% in test [17]; 35% in [18]. Further, the growth in [19] was 56.3%.
With `Cc1c(C(=O)NO)sc2ncnc(Nc3ccc(NC(=S)Nc4ccccc4)cc3)c12`, the growth was 95.4% in test [1]; 103% in test [2]; 87.9% in test [3]; 96.5% in test [4]; 104% in test [5]; 106% in [6]. The growth in [7] was 101%; in [8], 95%; in [9], 93.8%; in test [10], 105%; in [11], 104%; in test [12], 93.6%. Further, the growth was 101% in [13]; 85.1% in test [14]; 106% in [15]; 105% in test [16]; 96.6% in test [17]; 111% in [19].
Take `O=C1Nc2cc(-c3ccncc3)ccc2/C1=C/c1ccc[nH]1`: the growth was 72.3% in test [1]; 88.8% in [2]; 89.3% in test [3]; 97% in test [4]; 91.7% in test [5]; 88.1% in [6]. Further, the growth is 77.9% in test [7]; 111% in test [8]; 98.8% in test [9]; 69.6% in test [10]; 106% in test [11]; 46.9% in test [12]. Besides, the growth in [13] is 99.5%; in [14], 73.7%; in test [15], 95.7%; in test [16], 54%; in test [17] it was 87.9%; in [18], 104%. The growth in [19] is 96.4%.
With `CC1(C)NCCC[C@]2(C)[C@H]3CC=C4[C@@H]5C[C@@](C)(CO)CC[C@]5(C)CC[C@@]4(C)[C@]3(C)CC[C@@H]12`, the growth in test [1] was 29.9%; in [2] it was 5.18% (active); in test [3], 98.9%; in test [4] it was 61.6%; in [5], 34.2%; in test [6], 35.1%. Besides, the growth in test [7] was 50.7%; in test [8], 73.6%; in test [9], 45.2%; in test [10] it was 68.2%; in test [11] it was 48.4%; in test [12], 86.5%. Besides, the growth in test [13] was 62.1%; in test [14] it was 69.3%; in [15], 63.3%; in [16], 54.3%; in test [17], 76.7%; in [19], 33.8%.
For the molecule `COC(=O)CCCCCCCCC1(C)C=CC(C(C)O)=CC1` (stereo unspecified), the growth in test [1] was 105%; in test [2], 99.9%; in [3], 106%; in test [4], 107%; in test [5], 98.5%; in [6], 97.6%. The growth was 99% in [7]; 107% in [8]; 96.7% in test [9]; 119% in test [10]; 104% in test [11]; 102% in test [12]. The growth in test [13] was 103%; in test [14], 100%; in test [15], 92.2%; in [16], 114%; in test [20], 96.1%; in test [18], 99.7%. The growth in test [19] is 97.8%.
On to `O=C1/C(=C\c2cn(Cc3ccccc3)c3ccc(Br)cc23)c2ccccc2N1c1c(Cl)cccc1Cl`, for which the growth in test [1] is 102%; in test [2], 101%; in [3], 76.4%; in [4], 90.9%; in test [5] it was 96.4%; in test [6], 78%. Also, the growth in [7] is 104%; in test [8] it was 98.4%; in [9] it was 88.8%; in test [10] it was 107%; in test [11] it was 101%; in [12] it was 89.2%. Besides, the growth in [13] was 97.7%; in test [14], 87.3%; in test [15] it was 102%; in test [16] it was 104%; in test [17], 83%; in test [18], 96.8%. Besides, the growth in [19] was 95.8%.
With `O=S(=O)(O)c1cc(O)c2c(N=Nc3ccc(Nc4ccccc4)c4c(S(=O)(=O)O)cccc34)cc(S(=O)(=O)O)cc2c1`, the growth was 99.1% in [1]; 107% in [2]; 96.2% in test [3]; 103% in [4]; 102% in test [5]; 95% in test [6]. In addition, the growth is 109% in test [7]; 105% in test [8]; 96.5% in test [9]; 111% in [10]; 99.7% in [11]; 103% in [12]. For the same molecule, the growth in [13] was 99.2%; in test [14], 74.3%; in test [15] it was 106%; in test [16], 98.5%; in test [17], 99.4%; in [18], 108%. The growth in [19] is 110%.
